Measured values taken from PubChem BioAssay (NCI).
Compounds without any hit were thinned out: in the full panel of roughly 79,000, 15% have a hit. A number with no mark means an inactive call. Active and inactive are the calls of the source. No stated cut-off is given here; in the data, active means growth inhibition above about 70%; inactive means the rest.

test: NCI Yeast Anticancer Drug Screen. Data for the mec2-1 strain (AID 157); conditions: S. cerevisiae mec2-1 strain, at 5.0 µM (retest, dose inferred, filed as 0.5), hits give high values
Procedure, shortened: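 Each compound was tested on mec2-1 yeast, a strain altered in DNA damage repair or cell cycle control. Growth inhibition is reported relative to vehicle.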

Row | Compound | growth inhibition
1 | COC1/C=C\OC2(C)Oc3c(C)c(O)c4c(c3C2=O)C2=NC(C)(C)N(c3ccccc3)C2=C(NC(=O)/C(C)=C\C=C\C(C)C(O)C(C)C(O)C(C)C(OC(C)=O)C1C)C4=O (configuration not stated) | -2%
2 | CSc1nc(C)c(C(=O)CCN2CCOCC2)s1 | 11%
3 | Cn1c(=S)c2[nH]c(=S)[nH]c2n(C)c1=O | 91% (active)
4 | CC(C)CCC(C)(C)c1cc(O)ccc1O | 13%
5 | CCOC(=O)c1ccc(NC(=O)O/N=C(/Cl)CC)cc1 | -7%
6 | COC1OC(COC(=O)c2ccccc2)CC1F (configuration not stated) | -8%

same assay, conditions: S. cerevisiae mec2-1 strain, at 50.0 µM (retest, dose inferred, filed as 5.0), hits give high values

Row | Compound | growth inhibition
7 | NC1=NC2=C(CCCC2)C(c2cccs2)S1 (configuration not stated) | 78% (active)
8 | C/C(=N\NC(=S)Nc1ccc([N+](=O)[O-])cc1)c1nc2ncccc2[nH]1 | 89% (active)
9 | COC(=O)c1ccc(SCC(=O)c2ccc([N+](=O)[O-])o2)cc1 | 98% (active)
10 | CCOC(=O)c1cc(C)ccc1-c1ccc(C)cc1C(=O)OCC | 8%
11 | Cc1ccc(C2COc3cc(O)c(O)cc3C2)cc1 (configuration not stated) | 99% (active)
12 | COc1cc(C2=NCCO2)cc(OC)c1OC | -52%
13 | O=C1c2cccc3cc([N+](=O)[O-])cc(c23)C(=O)N1O | 32%
14 | CCOc1ccccc1C(=O)Oc1cccc(C)c1 | -18%
15 | CCNc1cc(N)[n+](CC)c2n[nH]c(/N=C/c3cc(Cl)cc(Cl)c3O)c12 | 77% (active)
16 | CC(=O)OC1=Cc2ccccc2C(c2ccccc2)c2ccccc21 (configuration not stated) | 31%
17 | CCOC(=O)c1[nH]c(Br)c(-c2ccc(OC)c(OC)c2)c1Br | 97% (active)
